This passage reports Potency and outcome results from PubChem BioAssay (Tox21).

Unmarked numbers belong to inactive results. Results filed as inconclusive are left out. Active and inactive are the calls of the source. Unless noted, the call rests on the fitted dose curve.

Test [1] in a line: Nuclear factor erythroid 2-related factor 2/antioxidant responsive element (Nrf2/ARE) small molecule agonists: qHTS cell viability counter screen in human keratinocytes (AID 1919968; active means well fitted curve in the direction sought with a large enough effect in the repeat runs; an effect the other way counts as inactive or inconclusive; further: nearly all actives have a fitted effect of over 55% in size). In a few lines: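 Parallel cytotoxicity read: KeratinoSens HaCaT cells, compound treatment 23 h, viability by CellTiter-Fluor fluorescence 1 h post-reagent.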
Test [2] can be described thus: Nuclear factor erythroid 2-related factor 2/antioxidant responsive element (Nrf2/ARE) small molecule agonists: luciferase reporter gene qHTS assay in human keratinocytes (AID 1919969). Further: nearly all actives have a fitted effect of over 35% in size. Further: potency means the concentration at half of the fitted maximal effect.
The target in test [3] is Gonadotropin-releasing hormone receptor (Homo sapiens) (UniProt P30968). In words: Human gonadotropin-releasing hormone receptor (GnRHR) small molecule agonists, calcium flux assay in GnRHR-HEK293 cells (AID 1920063). Further: nearly all actives have a fitted effect of over 35% in size. In a few lines: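 Calcium flux, agonist mode, human GnRHR stably integrated in HEK293; dye 1 h at 37 C before compound; Ex/Em=480/540 kinetic read, 3 min; 15 concentrations, triplicate.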
Chain of Gonadotropin-releasing hormone receptor (Homo sapiens) (P30968 whole entry, looked up): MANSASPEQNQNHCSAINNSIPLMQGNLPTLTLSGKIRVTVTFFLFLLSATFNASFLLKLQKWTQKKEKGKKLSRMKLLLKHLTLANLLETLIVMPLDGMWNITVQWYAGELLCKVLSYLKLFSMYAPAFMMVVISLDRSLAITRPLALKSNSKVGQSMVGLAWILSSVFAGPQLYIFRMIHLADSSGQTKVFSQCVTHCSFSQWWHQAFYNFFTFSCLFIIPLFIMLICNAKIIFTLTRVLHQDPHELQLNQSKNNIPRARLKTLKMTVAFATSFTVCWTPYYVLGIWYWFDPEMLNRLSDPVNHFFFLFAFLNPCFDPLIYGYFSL

Test [4] deals with KiSS-1 receptor (Homo sapiens) (UniProt Q969F8). Kind of test: Human kisspeptin (KISS1R) small molecule agonists, calcium flux assay in KISS1R-HEK293 cells (AID 1920064; active means well fitted curve in the direction sought with a large enough effect in the repeat runs; an effect the other way counts as inactive or inconclusive). An outline of the steps: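 Triplicate 15-concentration series were applied to dye-loaded human KISS1R HEK293 cells, and agonist-evoked calcium fluorescence was captured for 3 min.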
Chain of KiSS-1 receptor (Homo sapiens) (Q969F8 whole entry, looked up): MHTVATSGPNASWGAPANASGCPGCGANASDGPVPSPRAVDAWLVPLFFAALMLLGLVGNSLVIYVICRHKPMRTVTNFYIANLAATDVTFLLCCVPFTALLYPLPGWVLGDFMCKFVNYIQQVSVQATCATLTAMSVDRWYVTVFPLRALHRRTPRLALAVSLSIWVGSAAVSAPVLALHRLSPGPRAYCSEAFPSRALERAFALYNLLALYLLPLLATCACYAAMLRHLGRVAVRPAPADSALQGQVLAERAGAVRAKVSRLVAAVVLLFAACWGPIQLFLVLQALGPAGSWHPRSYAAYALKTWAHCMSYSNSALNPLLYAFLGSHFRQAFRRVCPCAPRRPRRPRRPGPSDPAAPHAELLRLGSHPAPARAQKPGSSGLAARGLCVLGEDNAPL
Test [5] in a line: G protein-coupled receptor (GPCR) small molecule agonists, calcium flux assay: HEK293 wild type cell line counter screen (AID 1920065). In a few lines:
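Non-specific calcium responders were flagged by adding DMSO-dissolved compounds to dye-loaded cells and reading 480/540 nm fluorescence each second for 3 min; ATP served as positive control.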

Test [6] can be described thus: p53 small molecule agonists, cell-based qHTS assay with human liver microsomes (AID 1963577).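 Further: p53 response element beta-lactamase reporter cells with liver microsomes plus NADPH.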 An outline of the steps: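 16 h, 37 C exposure of p53RE-bla cells to compounds with human liver microsomes and NADPH (0.5 mg/mL final each); detection via LiveBLAzer mixture, 2 h dark at room temperature.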
The nature of test [7]: p53 small molecule agonists, cell-based qHTS assay with rat liver microsomes (AID 1963578). An outline of the steps: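 With rat liver microsomes and NADPH present (0.5 mg/mL final each), p53RE-bla cells are treated with compound for 16 h at 37 C. LiveBLAzer detection mixture is then applied for 2 h at room temperature in the dark.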
Test [8] can be described thus: p53 small molecule agonists, cell-based qHTS assay with human liver microsomes: qHTS cell viability counter screen (AID 1963579). Further: nearly all actives have a fitted effect of over 45% in size. An outline of the steps: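 In this multiplexed counter screen, the reporter plates were subsequently treated with CellTiter-Glo so that cell viability, reflected by luminescence, could be recorded for p53RE-bla cells dosed 16 h with compounds under microsomal activation (HLM and NADPH).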

Test [9] in a line: p53 small molecule agonists, cell-based qHTS assay with rat liver microsomes: qHTS cell viability counter screen (AID 1963580). Further: nearly all actives have a fitted effect of over 45% in size. In a few lines:
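Cytotoxicity counter screen: intracellular ATP measured by CellTiter-Glo luminescence in the same wells as the beta-lactamase reporter read, on HCT-116 p53RE-bla cells exposed 16 h at 37 C to compounds with rat liver microsomes and NADPH, each 0.5 mg/mL final.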

Test [10] in a line: p53 small molecule agonists, cell-based qHTS assay: qHTS cell viability counter screen (AID 1963581). Further: nearly all actives have a fitted effect of over 45% in size. In a few lines:
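Multiplexed with the reporter read, a CellTiter-Glo step (30 min, room temperature) gauges ATP-based viability of HCT-116 p53RE-bla cells after 16 h compound incubation at 37 C.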

Test [11] is described as follows: p53 small molecule agonists, cell-based qHTS assay (AID 1963582; active means well fitted activation curve with a large enough effect in the signal ratio in the repeat runs, not every such curve was filed as active; the % refers to the signal ratio). An outline of the steps:
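Beta-lactamase reporter cells (p53RE-bla) treated with compounds for 16 h at 37 C; FRET substrate, 2 h, room temperature; fluorescence intensity.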

Test [12] addresses 5-hydroxytryptamine receptor 2A (Homo sapiens) (UniProt P28223). Kind of test: 5-hydroxytryptamine receptor 2A (HTR2A) small molecule antagonists, cell-based qHTS assay (AID 1963586). Further: nearly all actives have a fitted effect of over 45% in size. Further: potency means the concentration at half of the fitted maximal effect. In a few lines:
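CHO cells stably expressing human HTR2A were plated for 18 h at 37 C, then loaded with calcium dye for 1 h. Compounds were preincubated 5 min at room temperature before DOI (4 nM solution) was added. Kinetic fluorescence was read for 3 min.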

The target is the same in test [13]. Kind of test: 5-hydroxytryptamine receptor 2A (HTR2A) small molecule agonists, cell-based qHTS assay (AID 1963587). Further: nearly all actives have a fitted effect of over 30% in size. An outline of the steps: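 CHO cells stably expressing human HTR2A, plated 18 h, loaded with calcium dye 1 h at 37 C. Agonist mode: compounds added and intracellular calcium fluorescence recorded kinetically for 2 min at 1 sec intervals.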
In test [14] the target is Muscarinic acetylcholine receptor M1 (Homo sapiens) (UniProt P11229). In words: Cholinergic receptor muscarinic 1 (CHRM1) small molecule antagonists, cell-based qHTS assay (AID 1963588). Further: nearly all actives have a fitted effect of over 40% in size. In a few lines:
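Compounds were tested at 15 concentrations in three independent runs. Dye-loaded CHRM1-CHO cells were exposed 5 min at room temperature before stimulation by acetylcholine added at 50nM. Intracellular calcium was read kinetically on FDSS for 3 min.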

Test [15] can be described thus: cAMP Responsive Elements (CRE) small molecule agonists, cell-based qHTS assay (AID 1963590). In a few lines:
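Quantitative HTS for CRE agonists: HEK 293T CRE-bla cells, overnight plating, 3 h compound incubation at 37 C/5% CO2, then 2 h room-temperature LiveBLAzer B/G FRET substrate loading.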

Test [16] in a line: cAMP Responsive Elements (CRE) small molecule antagonists, cell-based qHTS assay (AID 1963591; active means well fitted inhibition curve with a large enough effect in the signal ratio in the repeat runs, not every such curve was filed as active; the % refers to the signal ratio). An outline of the steps: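 Fluorescence intensity from cleaved LiveBLAzer B/G substrate (2 h, room temperature) quantified CRE-bla activity in HEK 293T cells exposed 3 h to compound with 0.25 uM final NKH477.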
Test [17] deals with D(2) dopamine receptor (Homo sapiens) (UniProt P14416). In words: Dopamine D2 receptor (DRD2) small molecule agonists, cell-based qHTS assay (AID 1963594). Further: nearly all actives have a fitted effect of over 35% in size. In a few lines: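 HEK293 cells stably expressing human DRD2, pre-treated with PDE inhibitor Ro20-1724 (0.1 mM final) and compound 10 min at room temperature, then stimulated with NKH477 (200nM […]) for 30 min. cAMP read by HTRF (665/620 nm).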
Chain of D(2) dopamine receptor (Homo sapiens) (P14416 whole entry, looked up): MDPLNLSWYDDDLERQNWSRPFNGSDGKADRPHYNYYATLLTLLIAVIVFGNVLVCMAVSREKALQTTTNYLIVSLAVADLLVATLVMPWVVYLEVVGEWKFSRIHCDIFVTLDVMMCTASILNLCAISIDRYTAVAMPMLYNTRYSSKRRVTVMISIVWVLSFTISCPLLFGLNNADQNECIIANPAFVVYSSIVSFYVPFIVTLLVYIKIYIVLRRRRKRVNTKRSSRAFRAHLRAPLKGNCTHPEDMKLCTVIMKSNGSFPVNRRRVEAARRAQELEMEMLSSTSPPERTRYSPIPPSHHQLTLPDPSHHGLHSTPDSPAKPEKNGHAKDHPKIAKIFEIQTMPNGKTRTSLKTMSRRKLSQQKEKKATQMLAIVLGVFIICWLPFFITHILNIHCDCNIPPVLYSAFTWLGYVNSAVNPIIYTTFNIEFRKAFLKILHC

The target is the same in test [18]. In words: Dopamine D2 receptor (DRD2) small molecule antagonists, cell-based qHTS assay (AID 1963595; active means well fitted inhibition curve with a large enough effect in the signal ratio in the repeat runs, with a control signal flat; the % refers to the signal ratio). In a few lines:
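Antagonist mode in DRD2-HEK293 cells: after compound addition with 0.1 mM Ro20-1724, cells received quinpirole (12 nM) and NKH477 (200 nM) for 30 min at room temperature; HTRF cAMP read after 1 h detection.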

Test [19] concerns the target Muscarinic acetylcholine receptor M1 (Homo sapiens) (UniProt P11229). Kind of test: Cholinergic receptor muscarinic 1 (CHRM1) small molecule agonists, cell-based qHTS assay (AID 1963589). Further: nearly all actives have a fitted effect of over 35% in size. In a few lines:
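qHTS, 15-point titration, 3 independent runs: compounds pin-transferred onto dye-loaded CHRM1-CHO cells (human M1), calcium fluorescence followed every second to detect agonism.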

The target of test [20] is Beta-2 adrenergic receptor (Homo sapiens) (UniProt P07550). Kind of test: Adrenergic beta2 receptor (ADRB2) small molecule antagonists, cell-based qHTS assay (AID 1963592). Further: series mostly up to about 92 µM; nearly all actives have a fitted effect of over 50% in size. In a few lines: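 Assay format: CHO-ADRB2 cells, 18-20hr seeding at 37C/5% CO2, then compound plus 1nM isoproterenol agonist mix for 0.5hr RT. Homogeneous time-resolved fluorescence cAMP detection after 1hr, expressed as 665/615 nm ratio.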
Chain of Beta-2 adrenergic receptor (Homo sapiens) (P07550 whole entry, looked up): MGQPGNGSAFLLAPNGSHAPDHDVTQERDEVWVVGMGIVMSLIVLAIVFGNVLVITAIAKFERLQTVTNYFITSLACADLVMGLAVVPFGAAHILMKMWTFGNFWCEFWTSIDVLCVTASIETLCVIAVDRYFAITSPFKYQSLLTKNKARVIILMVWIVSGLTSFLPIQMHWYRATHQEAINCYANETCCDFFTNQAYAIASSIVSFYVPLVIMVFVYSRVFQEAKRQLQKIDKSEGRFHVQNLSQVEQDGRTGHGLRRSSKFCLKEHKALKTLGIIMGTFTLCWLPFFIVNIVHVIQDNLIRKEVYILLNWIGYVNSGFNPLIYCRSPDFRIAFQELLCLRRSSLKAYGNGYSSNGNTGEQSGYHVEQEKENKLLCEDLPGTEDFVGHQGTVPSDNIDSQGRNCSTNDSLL

Chain of 5-hydroxytryptamine receptor 2A (Homo sapiens) (P28223 whole entry, looked up): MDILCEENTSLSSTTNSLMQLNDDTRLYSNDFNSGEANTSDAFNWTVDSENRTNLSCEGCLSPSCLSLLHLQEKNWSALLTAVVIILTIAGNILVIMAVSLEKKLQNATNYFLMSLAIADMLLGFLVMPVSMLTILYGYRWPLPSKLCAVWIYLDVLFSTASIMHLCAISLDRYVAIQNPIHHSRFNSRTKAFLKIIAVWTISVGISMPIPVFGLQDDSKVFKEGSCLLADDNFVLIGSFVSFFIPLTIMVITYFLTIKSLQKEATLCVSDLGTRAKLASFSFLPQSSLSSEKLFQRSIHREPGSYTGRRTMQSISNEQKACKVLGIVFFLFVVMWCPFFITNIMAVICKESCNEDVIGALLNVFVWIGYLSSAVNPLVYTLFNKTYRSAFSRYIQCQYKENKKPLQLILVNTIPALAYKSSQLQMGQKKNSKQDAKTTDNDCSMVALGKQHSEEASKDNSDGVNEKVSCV
Chain of Muscarinic acetylcholine receptor M1 (Homo sapiens) (P11229 whole entry, looked up): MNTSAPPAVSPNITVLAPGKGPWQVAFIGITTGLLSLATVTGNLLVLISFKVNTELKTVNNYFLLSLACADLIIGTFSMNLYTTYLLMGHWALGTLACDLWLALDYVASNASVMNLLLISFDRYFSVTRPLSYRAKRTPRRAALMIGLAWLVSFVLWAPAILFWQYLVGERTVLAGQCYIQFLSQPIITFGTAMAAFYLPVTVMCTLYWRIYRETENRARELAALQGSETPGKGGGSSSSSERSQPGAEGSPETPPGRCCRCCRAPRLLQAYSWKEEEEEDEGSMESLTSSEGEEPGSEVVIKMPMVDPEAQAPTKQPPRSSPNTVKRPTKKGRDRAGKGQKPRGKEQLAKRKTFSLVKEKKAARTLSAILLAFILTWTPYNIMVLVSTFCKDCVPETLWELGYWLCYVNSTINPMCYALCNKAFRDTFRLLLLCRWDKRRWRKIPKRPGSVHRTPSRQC

On to `Cc1[nH]c(=O)c(C#N)cc1-c1ccc2nccn2c1`, for which the Potency entry in test [1], in test [2], in test [3], in test [6], in test [7] and in test [8] was “inactive” each time. The Potency entry in test [9], in test [10], in [11], in [12], in test [13] and in test [14] was “inactive” in each case. Further, the Potency result in test [15], in test [16], in test [17] and in [18] was “inactive” each time. Besides, the result in test [4] and in test [5] was inactive.

As for `CC(C)C[C@@H]1[C@H](c2ccccc2)OC(=O)N1CCCN1CCCCCC1`, the Potency entry in [1], in test [2], in test [3], in [6], in test [7] and in [8] was “inactive” each time. The Potency result in test [9], in test [10], in [11], in [13], in [14] and in test [19] was “inactive” each time. The Potency result in test [17] and in test [18] was “inactive” each time. The result in test [4] and in test [5] was inactive. Further, in [12], the Potency is 2.59 µM (active).

Turning to `COc1ccc(C)cc1[N+](=O)[O-]`, the Potency result in test [1], in [2], in [3], in test [6], in [7] and in test [8] was “inactive” each time. Besides, the Potency entry in [9], in test [10], in test [11], in [12], in test [13] and in test [14] was “inactive” throughout. Besides, the Potency entry in [15], in [20] and in test [17] was “inactive” each time. Moreover, the outcome in [4] and in test [5] was inactive.

On to `CCOc1cc([N+](=O)[O-])c(OCC)cc1N1CCOCC1`, for which the Potency entry in [1], in test [2], in [3], in test [6], in test [7] and in [8] was “inactive” in each case. In addition, the Potency result in [9], in [10], in test [11], in test [12], in [13] and in test [14] was “inactive” in each case. The Potency entry in test [19] and in test [17] was “inactive” in each case. The result in test [4] and in test [5] was inactive.

`CCN1CCCC1CN` (stereo not drawn): the Potency result in test [1], in [2], in test [3], in test [6], in test [7] and in [8] was “inactive” in each case. Besides, the Potency entry in [9], in [10], in test [11], in [12], in [13] and in test [14] was “inactive” each time. Further, the Potency result in test [15], in test [16], in test [20], in test [17] and in test [18] was “inactive” in each case. For the same molecule, the outcome in test [4] and in test [5] was inactive.

As for `O=c1c(O)c(O)c1=O`, the Potency result in test [1], in [2], in test [3], in [6], in test [7] and in test [8] was “inactive” throughout. Further, the Potency result in test [9], in test [10], in test [11], in test [12], in test [13] and in test [14] was “inactive” throughout. Also, the Potency entry in [19], in [17] and in test [18] was “inactive” each time. Further, the outcome in test [4] and in test [5] was inactive.

In the case of `O=C1CCCCCCCCCCOCCCCO1`, the Potency result in test [1], in test [3], in test [6], in [7], in test [8] and in test [9] was “inactive” throughout. Moreover, the Potency result in test [10], in test [11], in [12], in test [13], in test [19] and in test [15] was “inactive” throughout. For the same molecule, the Potency result in test [16], in test [20], in [17] and in [18] was “inactive” in each case. Further, in [2], the Potency was 30.6 µM (active). Besides, the outcome in test [4] and in test [5] was inactive.
